PMC4336329 (PLoS ONE, 2015)
Hit rate of the full screen: of about 310,000 compounds, about 2,200 (0.71%) showed an effect of 50% or more. Effects have a minus sign here. The entries come from a sample that favours strong results as a whole.

target: human ether-à-go-go-related gene (hERG) potassium channel (human, UniProt Q12809); experiment: primary screen, population patch clamp on CHO cells stably expressing hERG; higher = less effect of the substance
Sequence (Q12809 whole entry, looked up): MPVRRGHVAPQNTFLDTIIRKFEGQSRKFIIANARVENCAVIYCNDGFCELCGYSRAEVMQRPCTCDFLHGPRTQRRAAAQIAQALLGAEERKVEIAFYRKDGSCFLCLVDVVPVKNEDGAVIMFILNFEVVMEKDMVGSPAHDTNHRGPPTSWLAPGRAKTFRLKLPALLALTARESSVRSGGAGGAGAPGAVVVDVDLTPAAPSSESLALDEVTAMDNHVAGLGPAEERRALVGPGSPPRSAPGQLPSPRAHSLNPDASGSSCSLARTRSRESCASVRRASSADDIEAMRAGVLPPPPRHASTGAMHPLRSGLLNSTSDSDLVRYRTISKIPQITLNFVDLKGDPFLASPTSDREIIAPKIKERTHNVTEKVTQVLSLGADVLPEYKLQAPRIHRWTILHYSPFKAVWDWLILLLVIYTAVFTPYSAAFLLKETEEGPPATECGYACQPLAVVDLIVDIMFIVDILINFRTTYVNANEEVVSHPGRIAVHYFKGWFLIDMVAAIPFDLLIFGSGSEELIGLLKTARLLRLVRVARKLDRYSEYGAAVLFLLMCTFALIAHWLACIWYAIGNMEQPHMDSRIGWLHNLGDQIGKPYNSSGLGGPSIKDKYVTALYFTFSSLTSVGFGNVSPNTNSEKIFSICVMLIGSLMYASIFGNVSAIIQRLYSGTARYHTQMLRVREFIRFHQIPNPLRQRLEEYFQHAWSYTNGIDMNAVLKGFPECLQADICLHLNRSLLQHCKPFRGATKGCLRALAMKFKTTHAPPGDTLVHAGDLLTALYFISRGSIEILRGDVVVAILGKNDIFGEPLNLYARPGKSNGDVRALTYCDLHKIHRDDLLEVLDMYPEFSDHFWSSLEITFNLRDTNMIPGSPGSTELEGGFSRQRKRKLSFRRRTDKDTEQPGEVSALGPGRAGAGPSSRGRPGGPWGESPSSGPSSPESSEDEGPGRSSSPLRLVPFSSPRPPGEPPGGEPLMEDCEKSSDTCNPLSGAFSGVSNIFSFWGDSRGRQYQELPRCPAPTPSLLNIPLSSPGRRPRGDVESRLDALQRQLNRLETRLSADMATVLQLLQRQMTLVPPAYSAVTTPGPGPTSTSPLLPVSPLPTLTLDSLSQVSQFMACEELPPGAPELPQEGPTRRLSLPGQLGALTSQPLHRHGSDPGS

SMILES	hERG current change (%, negative = inhibition) at 1uM
CN1CCN(C(CNS(=O)(=O)c2ccc(Br)cc2)c2ccc3c(c2)OCO3)CC1 (stereo not shown)	-59.5%
CCn1c(SCC(=O)Nc2ccccc2)nnc1-c1cccs1	-13.8%
COc1ccc(-c2[nH]ncc2CN2CCC(OCc3cccnc3)CC2)c(F)c1	-10.6%
O=[N+]([O-])c1ccc(OCCCCN2CCCCC2)cc1	-59.4%
Cc1c(C)c2ccc(OCC(=O)NCCCn3ccnc3)c(C)c2oc1=O	-11.1%
CCOCCCn1c(=N)c(S(=O)(=O)c2ccccc2)cc2c(=O)n3cc(C)ccc3nc21	11.3%
O=C(CSc1ccc2nnc(-c3ccccn3)n2n1)Nc1ccc2c(c1)OCO2	2.61%
OCCC1CN(CCCn2cccn2)CCN1Cc1ccccc1 (stereo not shown)	8.59%
O=C1C=C(c2ccc3ncccc3c2)C[C@@H](c2ccc3c(c2)OCO3)C1	9.3%
Nc1nc(CN2CCN(c3ccccn3)CC2)nc(Nc2ccc(Cl)cc2)n1	-56.2%
CN1CCN(c2nc(-c3cccs3)nc3ccccc23)CC1	-55%
COCCCn1c(=N)c(C(=O)NCc2ccc3c(c2)OCO3)cc2c(=O)n3ccccc3nc21	-87.4%
Cc1ccc(-c2nc3ccccc3c(=O)n2-c2ncccc2C)cc1	0.712%
Cc1ccc(S(=O)(=O)c2cc3c(=O)n4ccccc4nc3n(C3CCCC3)c2=N)cc1	3.8%
O=C(OCCNC(=O)c1ccc2ccccc2n1)c1ccc(F)cc1	4.77%
COc1cccc(OC)c1OCCCCN1CCCCC1.O=C(O)C(=O)O	9.21%
CCc1ccc(-c2nc(CN3CCCC(C(=O)NCCc4ccc(OC)c(OC)c4)C3)c(C)o2)cc1 (stereo not shown)	-3.23%
C/C(=N\O)C(=O)NCCN(C)C	13.6%
Cc1ccc(S(=O)(=O)Nc2nc(C)c(C(=O)N/N=C/c3ccccc3)s2)cc1	11%
COc1ccc(/C=C(/NC(=O)c2ccc(OC)c(OC)c2)C(=O)NCCCn2ccnc2)cc1	15.5%
Cc1ccc(CN2CCC(c3cc(-c4ccc(Cl)cc4)n[nH]3)CC2)cc1	-78.1%
Cc1cc(N(C)C)c(C#N)c(=O)[nH]1	12.4%
CCOCCCNS(=O)(=O)c1ccc2c(c1)oc(=O)n2CC(=O)OCC	10.3%
Oc1ccccc1-[n+]1c(-c2ccccc2)cc(-c2ccccc2)cc1-c1ccccc1.[O-][Cl+3]([O-])([O-])[O-]	-40.5%
O=C(CSCc1cccc(CSCC(=O)Nc2ccc3ccccc3c2)n1)Nc1ccc2ccccc2c1	8.91%
CN1CCN(C(=O)c2ccc(Oc3ccc([N+](=O)[O-])cc3)cc2)CC1	-11.7%
Cc1ccc(-n2nc(C)c3c2OC(N)=C(C#N)C3c2cccs2)cc1 (stereo not shown)	9.08%
Cc1cccc(NC(=O)CSc2nnnn2C)n1	12.6%

SMILES	hERG current change (%, negative = inhibition) at 1uM
Cn1c(CNC(=O)Nc2ccccc2Cl)nnc1SCc1ccccc1	2.3%
O=C(NCC(c1ccco1)N1CCCC1)c1ccccc1Sc1ccc(C(F)(F)F)cc1[N+](=O)[O-] (stereo not shown)	4.07%
CCOC(=O)C(Cc1c(F)cccc1F)(NC(C)=O)C(=O)OCC	8.71%
CCOC(=O)c1ccc(NC(=O)CSc2ccc(-c3ccncc3)nn2)cc1	9.76%
CCCC(=O)Nc1ccc(NC(=O)c2ccccc2F)cn1	11.2%
CC1CCN(C(=O)c2cccc(S(=O)(=O)N3CCCCC3)c2)CC1	2.17%
Cc1ccc(CN2CCC(c3cc(-c4cccs4)n[nH]3)CC2)cc1	-85.6%
Cc1cc(OCC(=O)Nc2ccc3oc(-c4ccncc4)nc3c2)ccc1Cl	9.6%
Cl.N=c1n(CCN2CCCC2)c2ccccc2n1CC(O)c1ccc(Cl)c(Cl)c1 (stereo not shown)	-33.2%
COC(=O)Cc1ccc(NC(=S)N2CCN(C(=O)C3CCCO3)CC2)cc1 (stereo not shown)	5.7%
C/C(=N\N1CCN(c2ccc(Cl)cc2)CC1)c1cccs1	4.52%
COc1nnc(-c2ccc(C)c(S(=O)(=O)N(C)C)c2)c2ccccc12	-53.6%
CCCCCn1c(N2CCN(Cc3ccccc3)CC2)nc2c1c(=O)[nH]c(=O)n2C	-77%
CCOC(=O)C1(CC2CC2)CCN(Cc2cn(C)c3ccccc23)CC1	12.2%
C[N+](C)(C)CCN(Cc1ccc(Cl)cc1)c1ccccn1.[I-]	6.09%
CCCCn1c(N)c(N(CCOC)C(=O)c2ccc(-c3cccc(C(F)(F)F)c3)o2)c(=O)[nH]c1=O	10.2%
c1ccc(NC2=NCCCCS2)cc1	-9.85%
COCCNc1c(-c2cc3ccc(C)c(C)c3[nH]c2=O)nc2ccccn12	-77%
COc1ccc(C2C(C(=O)N3CCN(c4ccccn4)CC3)CC(=O)N2c2ccc(OC)cc2)cc1 (stereo not shown)	-50.6%
CC(C)CN1CCN(Cc2nc3ccccc3s2)CC1CCO (stereo not shown)	-5.53%
CCOC(=O)C1(Cc2ccc(Cl)cc2)CCN(Cc2cnc(N)nc2)CC1	-60.6%
O=C(CSc1nnc(-c2ccccn2)n1Cc1ccccc1)Nc1ccc2c(c1)OCO2	7.03%
O=C(C1CCC(CNS(=O)(=O)c2cccc3cccnc23)CC1)N1CCc2ccccc21 (stereo not shown)	1.06%
Cc1cccc(CN2CCN(CC(=O)NCc3ccc(F)cc3)C2=O)c1	7.12%
Cc1cc2nc(-c3ccc(=O)[nH]c3)n(C)c2cc1C	11%
COc1ccc(CCN(C)CC(O)COC(c2ccc(F)cc2)c2ccc(F)cc2)cc1OC (stereo not shown)	-79.9%
COc1ccc(C2c3ccc4ccccc4c3Oc3ncn(CCCN(C)C)c(=N)c32)cc1 (stereo not shown)	-29%
